High-throughput results (PubChem BioAssay)
Sampled rows, rich in hits. Any-hit rate of the full collection: about 10%.
HP1b chromo inh: HTS for Inhibitors of HP1-beta Chromodomain Interactions with Methylated Histone Tails; AlphaScreen HP1-beta / biotin-H3K9me3 peptide binding; Chromobox protein homolog 1 (Homo sapiens), P83916; hit rate 0.56% among 390,000; Potency, µM (series often up to 114 µM), for the others: at the highest dose activity change, negative = inhibition, actives largely listed as inhibitors; also: nearly all actives have a fitted effect of over 70% in size
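HP1-beta protein (50 nM final) preincubated 30 min at room temperature with biotinylated H3(1-18)K9me3 peptide (50 nM) in PBS pH 7.4, 0.01% Tween-20, then compound added for 30 min. AlphaScreen streptavidin donor/nickel chelate acceptor beads (10 ug/mL final), 30 min dark, luminescence read.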
GLS inhibitor: qHTS for Inhibitors of Glutaminase (GLS); Potency, µM (series often up to 45.5 µM), for the others: top-dose activity change, negative = inhibition, most hits filed as inhibitors; GLS enzymatic activity, qHTS titration; hit rate 0.21% among 410,000; AID 624170, 2012; also: % is scaled to controls: 0 for no effect and ±100 for the full control effect
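Read-out is an Amplex red fluorescence increase coupled through glutamate oxidase and HRP, measured before and after 30 min room-temperature incubation. hKGA is in 45 mM KH2PO4 (pH 8.2) with 0.02% Tween-20; glutamine added as 1mM solution.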
BAZ2B inh: qHTS Assay for Inhibitors of BAZ2B; Bromodomain adjacent to zinc finger domain protein 2B (Homo sapiens), Q9UIF8; AlphaScreen BAZ2B-H3K14Ac peptide displacement; Potency, µM (series often up to 114 µM), for the others: at the highest dose activity change, negative = inhibition, actives largely listed as inhibitors; hit rate 4.4% among 360,000; AID 504333, 2011; also: % is scaled to controls: 0 for no effect and ±100 for the full control effect; nearly all actives have a fitted effect of over 60% in size
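BAZ2B (50 nM) with biotin-H3(5-23)K14Ac peptide (50 nM) in PBS pH 7.4, 0.01% Tween-20, preformed 30 min, then compound 30 min at room temperature; top concentration 110uM. AlphaScreen streptavidin donor/nickel chelate acceptor beads (10 ug/mL final), 20 min dark, signal read.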
G9a inh-1: qHTS Assay for Inhibitors of Histone Lysine Methyltransferase G9a | G9a H3K9 monomethylation, AlphaScreen, 2 h | Histone-lysine N-methyltransferase EHMT2 (Homo sapiens), Q96KQ7 | Potency, µM (titrated, usually from 102 µM), inactives show at the top dose activity, negative = inhibition, most hits filed as inhibitors | hit rate 8.8% among 350,000; also: % is scaled to controls: 0 for no effect and ±100 for the full control effect; nearly all actives have a fitted effect of over 75% in size
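Compounds were preincubated with 20 nM G9a for 15 min, after which biotinylated H3K9 peptide (500 nM) and SAM (20 uM) started a 2 h room-temperature reaction. Monomethylated product was quantified by antibody-based AlphaScreen chemiluminescence.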
JMJD2A Tudor: qHTS Assay for Inhibitors of JMJD2A-Tudor Domain | Lysine-specific demethylase 4A (Homo sapiens), O75164 | AlphaScreen JMJD2A-Tudor / H3K4me3 peptide binding | Potency, µM (top dose mostly 114 µM), for inactives: at the highest dose activity change, negative = inhibition, usual class: inhibitors | hit rate 4.4% among 390,000 | AID 504339, 2011; also: % is scaled to controls: 0 for no effect and ±100 for the full control effect; nearly all actives have a fitted effect of over 50% in size
G9a inh-2: qHTS Assay for Inhibitors of Histone Lysine Methyltransferase G9a: Hit Confirmation | Potency, µM, usual class: inhibitors | hit rate 89% among 370 | G9a H3K9 monomethylation, AlphaScreen, 2 h | AID 588344, 2011 | shares compounds with JMJD2A Tudor; also: nearly all actives have a fitted effect of over 65% in size
Active calls of the source: *; [ ] = dose if it differs, or a comment. Calls follow the shape of the dose curve; as a rule, active = well fitted curve in the direction sought with a large enough effect; inconclusive = small, poorly fitted or top-dose-only effect, or another doubt; inactive = no such curve, though single readings can be large; an effect the other way counts as inactive or inconclusive. Potency is read from the fitted curve at half-maximal effect.

`COCc1c(C(=O)N2CCN(Cc3nc4ccccc4s3)CC2)oc2ccccc12` gave HP1b chromo inh -23%, GLS inhibitor 8%, BAZ2B inh inconclusive, G9a inh-1 inconclusive, JMJD2A Tudor -18% and G9a inh-2 4*.
`COc1ccc(NC(=S)NCc2ccc(S(N)(=O)=O)cc2)cc1OC` gave HP1b chromo inh 37%, GLS inhibitor 11%, BAZ2B inh -9%, G9a inh-1 inconclusive and JMJD2A Tudor inconclusive.
`CCS(=O)(=O)Nc1c(C(=O)OC)[nH]c2ccccc12` gave HP1b chromo inh 24%, GLS inhibitor 9%, BAZ2B inh 11%, G9a inh-1 1% and JMJD2A Tudor 5%.
Screening O=C(COC(=O)c1cc(S(=O)(=O)N2CCOCC2)ccc1F)Nc1ccccc1C(F)(F)F returned GLS inhibitor 3%.
Screening Cc1ccccc1Nc1nc(Cl)c(C=O)s1 returned HP1b chromo inh 41%, GLS inhibitor 11%, BAZ2B inh 1%, G9a inh-1 11% and JMJD2A Tudor 1%.
`COc1ccc(C(=O)Nc2ccc(N3CCCC3)cc2)cc1` gave HP1b chromo inh inconclusive, GLS inhibitor -6%, BAZ2B inh -38%, G9a inh-1 1.6µM*, JMJD2A Tudor -4%[11.4 µM] and G9a inh-2 1.3*.
COC(=O)C(Sc1ccc(Cl)cc1)C1SC(=S)N(Cc2ccccc2)C1=O (stereo not given) was read as GLS inhibitor 22%.
COc1ccc(/C=C2/C(=O)N(c3cccc(F)c3)N=C2C)c(OC)c1 was read as HP1b chromo inh -7%, GLS inhibitor 1%, BAZ2B inh inconclusive, G9a inh-1 19%[0.501 µM] and JMJD2A Tudor -23%.
`COc1ccc(OC)c(CCNC(=O)Cn2ncc3c([nH]c4ccccc43)c2=O)c1` gave HP1b chromo inh 22%, GLS inhibitor -5%, BAZ2B inh 18%, G9a inh-1 36%[59 µM] and JMJD2A Tudor -1%.
For CC(C)(C)c1cc[n+](C2=C([O-])c3ccccc3C(=O)/C2=N\S(=O)(=O)c2ccccc2)cc1 the results were HP1b chromo inh 25%, GLS inhibitor 3%, BAZ2B inh -37% and JMJD2A Tudor -1%.
COc1ccc(C(=O)Nc2ccc(N3CCCC3)cc2)cc1OC was read as HP1b chromo inh -1%, BAZ2B inh inconclusive, G9a inh-1 2.5µM*, JMJD2A Tudor inconclusive and G9a inh-2 2.5*.
`COc1cc(CNc2ccc(N3CCCC3)cc2)ccc1OCc1ccccc1` gave HP1b chromo inh inconclusive, GLS inhibitor 24%, BAZ2B inh 13µM*, G9a inh-1 inconclusive, JMJD2A Tudor 35µM* and G9a inh-2 2.5*.
`O=Cc1ccc(-c2ccccc2OC(F)(F)F)o1` gave HP1b chromo inh 21%, GLS inhibitor 15%, BAZ2B inh -2%, G9a inh-1 18% and JMJD2A Tudor 3%.
Cc1ccc(CNc2ccc3c(c2)ncn3C)cc1 was read as HP1b chromo inh -15%, GLS inhibitor inconclusive, BAZ2B inh inconclusive, G9a inh-1 0.71µM*, JMJD2A Tudor inconclusive and G9a inh-2 8.9*.
COc1ccc(N2CCN(CC(=O)Nc3cc(C)on3)CC2)cc1 was read as HP1b chromo inh inconclusive, GLS inhibitor 56%, BAZ2B inh 20µM*, G9a inh-1 1.8µM*, JMJD2A Tudor 2.8µM* and G9a inh-2 1.6*.
Screening Cc1ccc(N2NC3(CCN(C(N)=O)CC3)NC2=O)cc1 returned HP1b chromo inh 31%, GLS inhibitor 13%, BAZ2B inh -19%, G9a inh-1 0.71µM*, JMJD2A Tudor -17% and G9a inh-2 40*.
For CC1CN(C(=O)N2CCC(C(=O)NCCCc3ccccc3)CC2)c2ccccc2O1 (stereo not given) the results were HP1b chromo inh 48%, GLS inhibitor -5%, BAZ2B inh -3%, G9a inh-1 -5%[59 µM] and JMJD2A Tudor -5%.
`COc1cccc(C2C(C(=O)c3cccs3)=C(O)C(=O)N2c2cc(C)on2)c1` (stereo not given) gave HP1b chromo inh 30%, GLS inhibitor -2%, BAZ2B inh inconclusive, G9a inh-1 inconclusive and JMJD2A Tudor -4%.
`Cn1c(SCC(=O)NC(C)(C)C)nnc1-c1cccc(NC(=O)c2ccccc2F)c1` gave HP1b chromo inh 16%, GLS inhibitor -6%, BAZ2B inh 7%, G9a inh-1 inconclusive, JMJD2A Tudor inconclusive and G9a inh-2 1.4*.
Screening COc1ccc(C(=O)COC(=O)CN2CC(=O)Oc3ccccc32)cc1Br returned HP1b chromo inh -7%, GLS inhibitor -9%, BAZ2B inh 25µM*, G9a inh-1 inconclusive, JMJD2A Tudor 35µM* and G9a inh-2 25*.
Screening O=c1c(-c2cccc(F)c2)nc2cncnc2n1-c1ccccc1 returned G9a inh-1 -6%[12.7 µM].
For CCOc1ccc(NS(=O)(=O)c2ccc(C)c(C(=O)NCCCn3ccnc3)c2)cc1 the results were HP1b chromo inh 12%, GLS inhibitor 3%, BAZ2B inh -36%, G9a inh-1 1% and JMJD2A Tudor -24%.
COC(=O)c1cccc(NC(=O)C(C)(C)C)c1 was read as HP1b chromo inh 24%, GLS inhibitor -8%, BAZ2B inh 0% and JMJD2A Tudor -8%.
`Cn1c(SCC(=O)Nc2ccc3c(c2)oc2ccccc23)nnc1-c1ccccc1` gave HP1b chromo inh -2%, GLS inhibitor -8%, BAZ2B inh 1%, G9a inh-1 2µM*, JMJD2A Tudor inconclusive and G9a inh-2 7.1*.
Screening O=C(O)CCC(=O)Nc1ccc(N2CCCCCC2)cc1 returned HP1b chromo inh 7%, GLS inhibitor 47%, BAZ2B inh inconclusive, G9a inh-1 0.89µM*, JMJD2A Tudor -35% and G9a inh-2 0.71*.
Screening COc1ccc(-c2nnc(SCC(=O)NC(=O)Cc3ccccc3)n2C)cc1 returned HP1b chromo inh 35%, GLS inhibitor -11%, BAZ2B inh 6%, G9a inh-1 inconclusive, JMJD2A Tudor 5% and G9a inh-2 inconclusive.
`CC(=O)NC12CC3CC(C1)CC(C(=O)NCc1ccc(C)cc1)(C3)C2` gave HP1b chromo inh 24%, GLS inhibitor 10%, BAZ2B inh 4%, G9a inh-1 7% and JMJD2A Tudor -7%.
Screening CCc1ccc(NC(=O)Cn2c(-c3cncs3)nc3ccccc32)cc1 returned HP1b chromo inh 19%, GLS inhibitor -4%, BAZ2B inh inconclusive, G9a inh-1 -4%[59 µM] and JMJD2A Tudor inconclusive.
